# Only some compounds are listed: those with a hit (about 6.5% of all), similar ones and a draw of the others.
# TGFb SMAD3 inh: qHTS for Inhibitors of TGF-b. HepG2 CAGA-GFP TGF-b/SMAD3 reporter, GFP fluorescence, 18 h; TGF-beta stimulated, 500 pg/mL final. Potency, µM (series often up to 46.1 µM), for the others: at the highest dose activity, negative = inhibition, usual class: inhibitors. actives 1.2% (n = 410,000); note: potency is the fitted concentration of half-maximal effect; % is set by controls: 0 for no effect and ±100 for the full control effect; nearly all actives have a fitted effect of over 65% in size
#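 TGF-beta reporter screen: HEPG2 CAGA-GFP, 1% FBS, 500 pg/mL TGF-beta final, 18 h; per-cell GFP summed per well; curves fitted and categorized by class.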
# HepG2 tox: qHTS for Inhibitors of TGF-b: Cytotox Counterscreen | Potency, µM (top dose mostly 46.1 µM), for inactives: at the highest dose activity change, negative = cytotoxicity, hits mostly cytotoxic | HepG2 CAGA-GFP viability, ATP luminescence, 18 h | AID 588856, 2011 | actives 0.76% (n = 410,000); note: potency is the fitted concentration of half-maximal effect
#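 CellTiter-Glo luminescence gave cytotoxicity after 18 hours at 37 degrees C. The cells were HepG2 CAGA-GFP in 1% FBS DMEM, stimulated with 500 pg/mL TGF-beta after compound addition. %Activity was normalised to no-cell wells (complete cell-killing) and DMSO (no toxicity), and curves were fitted and classified.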
# IL-1B inflam inh: qHTS for Inhibitors of Inflammasome Signaling: IL-1-beta AlphaLISA Primary Screen. actives 4.7% (n = 360,000). THP-1 LPS/ATP IL-1B secretion, AlphaLISA, 16 h; active compounds read low. activity change, % at 57.5 µM; in the data active = activity change below about -50%; inconclusive = mostly about -30% to -49%; note: % is set by controls: 0 for no effect and ±100 for the full control effect
#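 THP-1 cells pretreated 1 hr with compounds (up to 57.5 uM final), then stimulated with LPS (250 ng/mL final) plus ATP (1.25 mM final); secreted IL-1B measured by AlphaLISA after 16 hr, decreased signal indicating inhibition.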
# HT1080 IDH1KD tx: qHTS for induction of synthetic lethality in tumor cells producing 2HG: qHTS for the HT-1080-IDH1KD cell line. Potency, µM (titrated, usually from 46.1 µM), inactives show at the highest dose activity, negative = toxicity, hits mostly cytotoxic. HT-1080 IDH1 knockdown viability, ATP luminescence, 48 h. actives 2% (n = 360,000);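 note: potency is the fitted concentration of half-maximal effect; 0% = DMSO wells and -100% = cell-free medium wells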
#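 Using the IDH1-knockdown HT-1080 line run in the same batch and compound series as the NT line, viability after 48 h at 37 °C was determined by CellTiter-Glo luminescence and expressed as % activity.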
# Giardia kill: Small Molecules that selectively kill Giardia lamblia: qHTS | Giardia lamblia trophozoite viability | activity change, % at 7.66 µM, hits read low | actives 0.15% (n = 340,000) | AID 540267, 2011; in the data active = activity change below about -80%; inconclusive = between about -30% and that limit;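 note: parasites exposed to compound for two days anaerobically before the ATP read; % is set by controls: 0 for no effect and ±100 for the full control effect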
#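 Killing of trophozoites was scored by loss of ATP luminescence after a 48 hrs anaerobic exposure to compounds at 37 deg C, using 100 cells per well.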
# HT1080-NT tox: qHTS for induction of synthetic lethality in tumor cells producing 2HG: qHTS for the HT-1080-NT fibrosarcoma cell line. HT-1080-NT fibrosarcoma viability, CellTiter-Glo ATP luminescence, 48 h. Potency, µM (series often up to 46.1 µM), without a hit: top-dose activity, negative = less viability, most hits filed as cytotoxic. actives 1.6% (n = 360,000);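 note: NT is the 2HG producing partner of a matched IDH1 knockdown line; potency is the fitted concentration of half-maximal effect; 0% = DMSO-treated cells and -100% = media-only wells without cells; nearly all actives have a fitted effect of over 55% in size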
#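 HT-1080-NT; 750 cells/well; 5% FBS RPMI; 48 h compound, 37 degrees C; CellTiter-Glo luminescence; curve fitting and curve-class assignment.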
# Numbers without * were called inactive; ? = inconclusive; / = not tested or not shown; [ ] = remark or other dose. Unless noted, calls come from the whole dose curve; as a rule, active = well fitted curve in the direction sought with a large enough effect; inconclusive = small, poorly fitted or top-dose-only effect, or another doubt; inactive = no such curve, though single readings can be large; an effect the other way counts as inactive or inconclusive.
SMILES,TGFb SMAD3 inh,HepG2 tox,IL-1B inflam inh,HT1080 IDH1KD tx,Giardia kill,HT1080-NT tox
N/C(=N\c1nc2ccccc2o1)NC(=O)c1ccc([N+](=O)[O-])cc1,-12%,18%,-6,12%,-19,17%
CCCN(CCC)CC(O)CN1C(=O)N(CN2C(=O)N(CC(O)CN(CCC)CCC)C(=O)C2(C)C)C(C)(C)C1=O (stereo unspecified),14%,-3%,-65*,-5%,-1,-29%
CCC(=O)c1ccc(OCc2ccc(C(=O)c3ccccc3)cc2)cc1,-22%,-6%,-136*,?,4,-15%
C/C(=N\NC(=O)c1ccco1)c1ccc(NC(=O)c2ccccc2)cc1,0%,11%,-11,2%,-4,0%
CN1CCN(C(=O)CSc2nc(-c3ccncc3)ccc2C#N)CC1,?,4%,-61*,0%,8,2%
COc1cc(CN2CCCCCC2)cc([N+](=O)[O-])c1O,0%,14%,-5,2%,6,0%
Cc1cc(/C=C2\SC(=S)N(C)C2=O)c(C)n1-c1ccccc1O,22%,-55%,-84*,?,2,?
CC(C)N1CCc2c(sc(NC(=O)Cc3ccccc3)c2C(N)=O)C1,13%,-16%,?,9%,3,7%
COc1ccc(OC)c(C2C3=C(COC3=O)Nc3cc4c(cc32)OCO4)c1 (stereo unspecified),?,1%,50,0.52µM*,-20,0.65µM*
CN(C)c1ccc(/C=C/c2cccc[n+]2[O-])cc1,14%,13%,/,8%,-3,18%
O=Cc1cccc(Oc2ccc([N+](=O)[O-])cc2[N+](=O)[O-])c1,-15%,-24%,62,?,7,?
CCN(CC)CCCC(C)Nc1cc(/C=C/c2ccccc2Cl)nc2cc(Cl)ccc12 (stereo unspecified),2.8µM*,2.8µM*,/,/,/,/
Cn1cc(CN2CCN(c3cnccn3)CC2)c(-c2cccc(Cl)c2)n1,-36%,-16%,14,-6%,10,14%
CC1CCN(CCc2nc3cc(NC(=O)COc4ccc(Cl)cc4)ccc3n2C)CC1,?,-81%,-96*,?,4,?
O=C1/C(=N\S(=O)(=O)c2cccs2)C([n+]2cccc(Cc3ccccc3)c2)=C([O-])c2ccccc21,?,2.8µM*,/,5.8µM*,25,5.2µM*
COc1ccc2c(c1)CC(N1CCN(C)CC1)c1cc(OC)ccc1S2 (stereo unspecified),?,16µM*,-93*,21µM*,19,?
Cn1nc(C(=O)Nc2ccc3c(c2)OCO3)c2ccccc2c1=O,-6%,-30%,-5,-8%,2,0%
CCOC(=O)N1CCC(N2CCCC(C(=O)c3ccc4cc(OC)ccc4c3)C2)CC1 (stereo unspecified),?,-31%,-162*,?,-16,?
CCOC(=O)/C=C/C(=O)OCC(=O)Nc1c(Cl)cccc1Cl,1%,-41%,-54*,6%,-4,12%
COc1ccc2cc3c(N)nn(C(=O)Cc4c[nH]c5ccccc45)c3nc2c1,?,-53%,-98*,?,19,?
CC(C)c1onc(C(=O)Nc2sc3c(c2C#N)CCC3)c1[N+](=O)[O-],1%,-2%,57,1%,-7,-1%
O=C(/C=C/c1cn(CC(O)CN2CCCCCC2)c2ccccc12)c1ccccc1 (stereo unspecified),?,-91%,/,/,/,/
CCC1CSC(Nc2ccc(C(=O)/C=C/c3cccc(C)c3)cc2)=N1 (stereo unspecified),18µM*,-101%,-87*,?,-4,?
CC(=O)Nc1cccc2c1Cc1ccccc1-2,21%,5%,0,9%,-25,19%

# Compound activity as filed in PubChem BioAssay.
